# Compounds without any hit were thinned out: in the full panel of roughly 79,000, 15% have a hit. Values without a mark were called inactive. Calls of active or inactive are those of the source. Cut-off read from the data, not from the text of the source: active = growth inhibition above about 70%; inactive = the rest. Where a SMILES comes first, the peptide text is derived from it. The star is where a group is joined. Boc = CC(C)(C)OC(=O)*; OBn = c1ccc(CO*)cc1; Bn = c1ccc(C*)cc1
# Test: NCI Yeast Anticancer Drug Screen. Data for the cln2 rad14 strain (AID 165);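 note: 0% = growth equal to vehicle treated cultures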
# Settings: S. cerevisiae cln2 rad14 strain, at 50.0 µM, hits give high values
# How it was run: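 Yeast carrying cln2 and rad14 alterations (cell cycle control and DNA damage repair) were exposed to compounds. Growth inhibition was measured against vehicle-treated controls.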
row,Structure (SMILES),growth inhibition
1,COc1cccc(NC(=O)CC(=O)NN2C(=O)/C(=C/c3ccc(N(CCC#N)CCC#N)cc3)N=C2c2cc([N+](=O)[O-])ccc2Cl)c1,-6.7%
2,O=Cc1ccc(-c2ccc([N+](=O)[O-])cc2)o1,-7.8%
3,O=C(N/N=C/c1cc(-c2ccccc2Cl)c(-c2ccccc2Cl)o1)c1ccncc1,28%
4,O=[N+]([O-])c1cn(CCNc2c3ccccc3nc3ccccc23)cn1,10.6%
5,CCOC(=O)CCCc1ccccc1,32.2%
6,O=C1c2ccccc2-c2c1c1ccccc1c(=O)n2Cc1ccco1,8.85%
7,CCOC(NC(C)=O)C(O)c1ccc(Cl)cc1 (stereo not given),-41.5%
8,C1CCN(c2nn[nH]n2)CC1,-10.3%
9,CCN(CC)C(=O)C1CCNCC1,-27.2%
10,CCCCCC(CCCC)OC(=O)Nc1ccccc1 (stereo not given),-7%
11,O=C(OC(=O)c1cccc(Br)c1)c1cccc(Br)c1,34.8%
12,O=C(COc1ccc(F)cc1)OCCO,-33.2%
13,COc1cc(C)nc2ccc(Cc3ccc4nc(C)cc(OC)c4c3)cc12,-14.2%
14,O=C(c1nc2ccc(Cl)cc2[nH]c1=O)C(O)c1ccco1 (stereo not given),-1.4%
15,O=C(Cc1ccccc1)NN1C(=O)C(Cl)C1c1cc(Br)ccc1O (stereo not given),-20.6%
16,Cc1ccc(NC(=O)Oc2cccc(C(F)(F)F)c2)cc1,-12.7%
17,CC(C)CC(NC(=O)C(CCC(=O)OCc1ccccc1)NC(=O)OC(C)(C)C)C(=O)NC(COCc1ccccc1)C(=O)NC(Cc1ccccc1)C(=O)O (stereo not given) (Boc-E(OBn)LS(Bn)F-OH; configuration not given here),6%
18,OC1COC2CC(Nc3ccccn3)OC12 (stereo not given),0%
19,CC(C)CCCC(C)C1CCC2(C)C3CCC(C(C)O)C(C)(CCCO)C3CCC12C (stereo not given),38.1%
20,CC(C)CCC[C@@H](C)[C@H]1CC[C@H]2[C@@H]3CC[C@H]4C[C@@H](CCC=C(c5cc(Cl)c(O)c(C(=O)O)c5)c5cc(Cl)c(O)c(C(=O)O)c5)CC[C@]4(C)[C@H]3CC[C@]12C,-4.2%

row,Structure (SMILES),growth inhibition
1,BrC1=NOC2c3cccc4cccc(c34)C12 (stereo not given),42%
2,O=C(O)Cc1ccc(Oc2ccc(CC(=O)O)cc2)cc1,-48.8%
3,CCN(CC)C1Oc2cc3c(cc2C(c2cccc(OC)c2OC)C1C)OCO3 (stereo not given),41.7%
4,CC(=O)OCC(C)CCC(C)COC(C)=O (stereo not given),-11.4%
5,NC(N)=NS(=O)(=O)c1ccc(Nc2c3ccccc3nc3c(C(=O)NNCCO)cccc23)cc1,-7.7%
6,Nc1on(C(=O)c2ccccc2)c(=O)c1Cc1ccccc1,-36%
7,O=C(O)C1Cc2c([nH]c3ccccc23)C=N1 (stereo not given),22.2%
8,O=C(Nc1ccc(S(=O)(=O)/N=c2\ncccn2C(=O)C(C(F)(F)F)C(F)(F)F)cc1)C(C(F)(F)F)C(F)(F)F,22.2%
9,COc1c(C)cc(Cc2ccc3c(c2)OCO3)cc1C,-22%
10,O=[N+]([O-])c1ccc2cccc3c2c1CC3,-19.4%
11,CN1C(c2ccccc2)=C(C#N)C(=O)CC(c2ccccc2)N1C (stereo not given),14.8%
12,C(/C=N/NC1=NCCCCN1)=N\NC1=NCCCCN1,4.5%
13,COCC(C)OC(=O)c1ccccc1Cl (stereo not given),2.65%
14,CC1(C)COC(c2cc(Br)ccc2Br)=N1,3.45%
15,CCOCC1OCCCO1,-9.85%
16,COc1ccc(C(O)C(C)C(O)(C(F)(F)F)C(F)(F)F)cc1 (stereo not given),63.8%
17,COC(=O)C(CC(=O)Nc1ccc(Cl)c(Cl)c1)C(=O)C(=O)Nc1ccc(Cl)c(Cl)c1 (stereo not given),6.6%
18,O=C1CCCC/C(=C/c2ccccc2)N1,12.8%
19,Cc1cc(O)cc(O)c1C(=O)O[C@]1(C)C(=O)C=C2C=C(/C=C/C(=O)O)OC=C2C1=O,9.6%
20,Cc1cccc(C)c1NC(=O)Nc1cccc(Cl)c1,-0.5%

# Test: NCI Yeast Anticancer Drug Screen. Data for the bub3 strain (AID 167)
# Settings: S. cerevisiae bub3 mutant strain, at 50.0 µM, hits give high values
# How it was run: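 Yeast carrying a defined mutation is treated with each compound, and growth is compared with that of vehicle-exposed cells to give inhibition.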
row,Structure (SMILES),growth inhibition
1,COc1cccc(NC(=O)CC(=O)NN2C(=O)/C(=C/c3ccc(N(CCC#N)CCC#N)cc3)N=C2c2cc([N+](=O)[O-])ccc2Cl)c1,0.3%
2,O=Cc1ccc(-c2ccc([N+](=O)[O-])cc2)o1,-0.3%
3,O=C(N/N=C/c1cc(-c2ccccc2Cl)c(-c2ccccc2Cl)o1)c1ccncc1,26.7%
4,O=[N+]([O-])c1cn(CCNc2c3ccccc3nc3ccccc23)cn1,-3.85%
5,CCOC(=O)CCCc1ccccc1,4.05%
6,O=C1c2ccccc2-c2c1c1ccccc1c(=O)n2Cc1ccco1,-11.2%
7,CCOC(NC(C)=O)C(O)c1ccc(Cl)cc1 (stereo not given),-9.9%
8,C1CCN(c2nn[nH]n2)CC1,12.4%
9,CCN(CC)C(=O)C1CCNCC1,9.85%
10,CCCCCC(CCCC)OC(=O)Nc1ccccc1 (stereo not given),-1.15%
11,O=C(OC(=O)c1cccc(Br)c1)c1cccc(Br)c1,-5.7%
12,O=C(COc1ccc(F)cc1)OCCO,-15.3%
13,COc1cc(C)nc2ccc(Cc3ccc4nc(C)cc(OC)c4c3)cc12,7.4%
14,O=C(c1nc2ccc(Cl)cc2[nH]c1=O)C(O)c1ccco1 (stereo not given),-24.7%
15,O=C(Cc1ccccc1)NN1C(=O)C(Cl)C1c1cc(Br)ccc1O (stereo not given),25.2%
16,Cc1ccc(NC(=O)Oc2cccc(C(F)(F)F)c2)cc1,15.4%
17,CC(C)CC(NC(=O)C(CCC(=O)OCc1ccccc1)NC(=O)OC(C)(C)C)C(=O)NC(COCc1ccccc1)C(=O)NC(Cc1ccccc1)C(=O)O (stereo not given) (Boc-E(OBn)LS(Bn)F-OH; configuration not given here),13.3%
18,OC1COC2CC(Nc3ccccn3)OC12 (stereo not given),-10.2%
19,CC(C)CCCC(C)C1CCC2(C)C3CCC(C(C)O)C(C)(CCCO)C3CCC12C (stereo not given),23.8%
20,CC(C)CCC[C@@H](C)[C@H]1CC[C@H]2[C@@H]3CC[C@H]4C[C@@H](CCC=C(c5cc(Cl)c(O)c(C(=O)O)c5)c5cc(Cl)c(O)c(C(=O)O)c5)CC[C@]4(C)[C@H]3CC[C@]12C,24.5%

row,Structure (SMILES),growth inhibition
1,BrC1=NOC2c3cccc4cccc(c34)C12 (stereo not given),34%
2,O=C(O)Cc1ccc(Oc2ccc(CC(=O)O)cc2)cc1,-8.75%
3,CCN(CC)C1Oc2cc3c(cc2C(c2cccc(OC)c2OC)C1C)OCO3 (stereo not given),41.9%
4,CC(=O)OCC(C)CCC(C)COC(C)=O (stereo not given),0.45%
5,NC(N)=NS(=O)(=O)c1ccc(Nc2c3ccccc3nc3c(C(=O)NNCCO)cccc23)cc1,15.9%
6,Nc1on(C(=O)c2ccccc2)c(=O)c1Cc1ccccc1,2.25%
7,O=C(O)C1Cc2c([nH]c3ccccc23)C=N1 (stereo not given),16.4%
8,O=C(Nc1ccc(S(=O)(=O)/N=c2\ncccn2C(=O)C(C(F)(F)F)C(F)(F)F)cc1)C(C(F)(F)F)C(F)(F)F,28.4%
9,COc1c(C)cc(Cc2ccc3c(c2)OCO3)cc1C,-10.6%
10,O=[N+]([O-])c1ccc2cccc3c2c1CC3,8.95%
11,CN1C(c2ccccc2)=C(C#N)C(=O)CC(c2ccccc2)N1C (stereo not given),11.4%
12,C(/C=N/NC1=NCCCCN1)=N\NC1=NCCCCN1,-13.6%
13,COCC(C)OC(=O)c1ccccc1Cl (stereo not given),21.1%
14,CC1(C)COC(c2cc(Br)ccc2Br)=N1,-3.3%
15,CCOCC1OCCCO1,-10%
16,COc1ccc(C(O)C(C)C(O)(C(F)(F)F)C(F)(F)F)cc1 (stereo not given),72.7% (active)
17,COC(=O)C(CC(=O)Nc1ccc(Cl)c(Cl)c1)C(=O)C(=O)Nc1ccc(Cl)c(Cl)c1 (stereo not given),-3.25%
18,O=C1CCCC/C(=C/c2ccccc2)N1,-21.8%
19,Cc1cc(O)cc(O)c1C(=O)O[C@]1(C)C(=O)C=C2C=C(/C=C/C(=O)O)OC=C2C1=O,-13.5%
20,Cc1cccc(C)c1NC(=O)Nc1cccc(Cl)c1,11%

# Source: PubChem BioAssay (NCI)
